Only a selection was taken, and hits are over-represented in it overall.
ROS inducer = ROS inducers in U2OS cancer cells, primary screen, cell-based, H2DCF-DA fluorescence; ROS induction (% of piperlongumine), % at 10 µM; 2% of 46,000 active; U2OS ROS induction; in the data active = ROS induction above about 79%, passing the limit was not always enough;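 note: 0% = DMSO vehicle median and 100% = reference compound median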
* marks the source's active call; other numbers are inactive results.

SMILES	ROS inducer
Cc1ccn2cc(CCNS(=O)(=O)c3ccc(Cl)s3)nc2c1	0.2
COc1ccc(CN(C)C[C@@H]2Oc3ccc(NC(=O)CCN4CCOCC4)cc3CC(=O)N([C@H](C)CO)C[C@H]2C)cc1	120.9*
CCCc1c(-c2ccccc2)nc2sc3c(c2c1N)CCCCC3	168.6*
C=C1C(=O)O[C@@H]2[C@H]3C(=C)[C@@H](O[C@@H]4O[C@H](CO)[C@@H](OC(=O)/C=C/c5ccc(O)c(O)c5)[C@H](O)[C@H]4O)C[C@H]3C(=C)C[C@@H](O)[C@@H]12	24.9
CCC(C(=O)NCc1cc(Br)ccc1OC)n1nc(C)n2c(cc3occc32)c1=O (configuration not stated)	-7.9
C[C@@H]1CN([C@@H](C)CO)C(=O)Cc2cc(NS(C)(=O)=O)ccc2O[C@@H]1CN(C)Cc1ccc(Cl)c(Cl)c1	104.5*
O=C(NCc1cccc2ccccc12)C12CC3CC(CC(C3)C1)C2	-10.1
COc1ccc(CN(C)C[C@H]2Oc3ccc(NS(=O)(=O)c4cccs4)cc3C(=O)N([C@@H](C)CO)C[C@H]2C)cc1	0.7
Cc1ccc(-c2ccc(=O)n(CCC(=O)NCCN3CCN(c4cccc(Cl)c4)CC3)n2)cc1	15.8
CSc1cccc(NC(=O)C2CCCN2S(=O)(=O)c2cccc3cccnc23)c1 (configuration not stated)	-20.4
COc1ccc(OC)c(N(CC(=O)Nc2cccc(Cl)c2Cl)S(C)(=O)=O)c1	-6.9
C=CCSc1nnc2n(-c3ccccc3)c(=O)c3c(C)c(C)sc3n12	65.1
COCCOC(=O)N1C(=O)[C@@]2(c3cc(C#Cc4ccc(OC)cc4)ccc31)[C@H](c1ccccc1OCCO)N1[C@H](c3ccccc3)[C@H](c3ccccc3)OC(=O)[C@H]1[C@@H]2C(N)=O	74.3
COc1ccc(S(=O)(=O)N(C)C[C@H]2Oc3ccc(NC(=O)Nc4ccc(F)cc4)cc3C(=O)N([C@H](C)CO)C[C@@H]2C)cc1	37.8
CCOC(=O)N1CCN(C(=O)c2cccs2)CC1	-10.7
O=C(CSc1ccccn1)Nc1ccccc1C(F)(F)F	-14.8
COc1ccccc1/C=C/C(=O)Nc1sc2c(c1C(N)=O)CCC2	-3.2
C[C@@H]1CN([C@H](C)CO)C(=O)c2cccc(NC(=O)Nc3ccccc3)c2O[C@H]1CN(C)Cc1ccc(Oc2ccccc2)cc1	21.5
c1ccc(Oc2ncnc3sc4c(c23)CCCC4)cc1	6.2
c1ccc(Nc2ncnc3sc4c(c23)CCCC4)cc1	103.5*
C[C@H](CO)N1C[C@H](C)[C@H](CN(C)Cc2cccc(C(F)(F)F)c2)Oc2ncc(-c3ccccc3)cc2C1=O	46.6
O=C(Cn1c2c(c(-c3ccccc3)cc1=O)CCCC2)N1CCCC1	-14.2
CC(=O)Nc1ccc(S(=O)(=O)NCCC(c2ccccc2)c2ccccc2)cc1	5.0
Cc1noc(C)c1NC(=O)N(C)C[C@H]1Oc2c(NC(=O)Nc3ccc4c(c3)OCO4)cccc2C(=O)N([C@H](C)CO)C[C@H]1C	-5.1
C[C@@H]1CN([C@@H](C)CO)C(=O)c2cccc(NS(=O)(=O)c3ccccc3)c2O[C@H]1CN(C)Cc1ccc(Cl)c(Cl)c1	150.8*
SMILES	ROS inducer
CCc1ccc(CNC(=O)c2ccc3c(c2)ncn3C2CCCC2)cc1	-14.6
CCN(CC)c1nc2c(C)cccn2c(=O)c1/C=N/O	2.3
COC(=O)CN(c1ccccc1)S(=O)(=O)c1ccc(C)cc1	-11.6
Cc1nn(CC(=O)Nc2ccc(F)cc2)c(C)c1[N+](=O)[O-]	3.9
COc1ccccc1-n1c(SCC(=O)Nc2ccccc2C)nc2ccc(I)cc2c1=O	25.9
COc1cccc([C@H]2C(C#N)=C(N)C(C#N)(C#N)C3=CCC(C)C[C@@H]32)c1 (some centres not stated)	72.0
C[C@@H]1CCCCO[C@@H](CN(C)S(=O)(=O)c2ccccc2)[C@@H](C)CN([C@H](C)CO)C(=O)c2cc(NC(=O)Nc3ccc(C(F)(F)F)cc3)ccc2O1	182.7*
C[C@@H]1CN([C@@H](C)CO)C(=O)Cc2cc(NC(=O)Cn3cnnn3)ccc2O[C@@H]1CN(C)Cc1ccncc1	0.5
CCCC(O)C#Cc1cnc2c(c1)C(=O)N([C@H](C)CO)C[C@H](C)[C@H](CN(C)S(=O)(=O)c1cccs1)O2 (some centres not stated)	10.8
C[C@@H]1CN([C@H](C)CO)C(=O)c2cc(NS(=O)(=O)c3ccc(Cl)cc3)ccc2O[C@H]1CN(C)Cc1ccc(C(F)(F)F)cc1	0.7
O=C(Nc1ccc(C(F)(F)F)cc1)c1cnc(N2CCN(c3ccccn3)CC2)c2ccccc12	95.9*
C[C@@H]1CCCCO[C@H](CN(C)S(=O)(=O)c2ccccc2)[C@@H](C)CN([C@H](C)CO)C(=O)c2cc(NC(=O)Nc3ccc(C(F)(F)F)cc3)ccc2O1	80.0*
CSc1sc(C(=O)Sc2ccccc2)cc1S(=O)(=O)C(C)C	79.6*
C[C@@H]1CCCCO[C@@H](CN(C)C(=O)Nc2cccc3ccccc23)[C@@H](C)CN([C@H](C)CO)C(=O)c2cc(NC(=O)Cc3ccccc3)ccc2O1	176.8*
C[C@@H]1CN([C@@H](C)CO)C(=O)Cc2cc(NS(=O)(=O)c3ccc(Cl)cc3)ccc2O[C@@H]1CN(C)Cc1ccc(C(F)(F)F)cc1	23.3
C[C@H]1CN([C@@H](C)CO)C(=O)c2cccc(NC(=O)c3cnccn3)c2O[C@H]1CN(C)Cc1ccc(-c2ccccc2)cc1	42.9
CCOC(=O)c1ccc(NC(=O)c2oc3c(c2C)-c2nn(Cc4ccc(C)cc4)cc2CC3)cc1	-16.6
Cc1ccccc1OCC(=O)NC1CCCCC1NC(=O)COc1ccccc1C (configuration not stated)	-4.6
COc1ccc(NC(=O)N(C)C[C@@H]2Oc3c(cccc3N(C)C)C(=O)N([C@H](C)CO)C[C@H]2C)cc1	-5.3
CC(=O)OCCCNC(=O)c1cc2ccccc2oc1=O	2.5
C[C@H]1CN([C@@H](C)CO)C(=O)c2cc(NS(=O)(=O)c3ccc(Cl)cc3)ccc2O[C@@H]1CN(C)Cc1ccc(C(F)(F)F)cc1	80.6*
C[C@H](CO)N1C[C@H](C)[C@H](CN(C)Cc2ccc(-c3ccccc3)cc2)Oc2ccc(NS(=O)(=O)c3ccc(Cl)cc3)cc2CC1=O	142.3*
N#Cc1c(-c2ccccc2Cl)c(C#N)c2nc3ccccc3n2c1N	69.7
CCOC(=O)c1cccc(NC(=O)Cn2ncc3c(C)n(Cc4ccc(F)cc4)c(C)c3c2=O)c1	2.0
CC(Sc1ncnc2sc3c(c12)CCCC3)C(=O)Nc1cc(C(F)(F)F)ccc1Cl (configuration not stated)	1.0
SMILES	ROS inducer
CC(C)NC(=O)Nc1ccc2c(c1)CC(=O)N([C@@H](C)CO)C[C@H](C)[C@H](CN(C)C(=O)Nc1ccccc1)O2	79.2*
COc1ccc(S(=O)(=O)Nc2ccc3c(c2)C(=O)N([C@H](C)CO)C[C@@H](C)[C@H](CN(C)Cc2ccc(-c4ccccc4)cc2)O3)cc1	14.0
COCCOC(=O)N1C(=O)[C@@]2(c3cc(C#CC4=CCCCC4)ccc31)[C@H](C(=O)N1CCc3cc(OC)c(OC)cc3C1)[C@H]1C(=O)O[C@H](c3ccccc3)[C@H](c3ccccc3)N1[C@@H]2c1ccc(O)cc1	8.7
CC(C)C1C(=O)OC2(C)CC(C)(C)NC(=S)N12 (configuration not stated)	-8.9
O=C1C2C3C=CC(C3)C2C(=O)N1CCC1=CCCCC1 (configuration not stated)	-1.2
O=C1O[C@H](c2ccccc2)[C@H](c2ccccc2)N2[C@H]1[C@@H](C(=O)NC[C@H](O)c1ccccc1)[C@]1(C(=O)Nc3ccccc31)[C@H]2c1ccc(O)cc1	27.8
CCOc1cc2[nH]c(=O)n(CCC(=O)NC3CCCCC3C)c(=O)c2cc1OCC (configuration not stated)	-4.2
N#Cc1cc2c(=O)n3ccccc3nc2n(C2CCCC2)c1=N	5.5
Cc1ccc(Nc2nc(SCc3ccccc3)nnc2C)cc1	9.6
CCNc1nc(N2CCOCC2)nc(N2CCC(Cc3ccccc3)CC2)n1	21.4
CCc1ccc2ncc(S(=O)(=O)c3ccccc3)c(N3CCCC3)c2c1	22.3

High-throughput results from PubChem BioAssay.
